Laboratory results reported in the supplement of paper PMC6555819.

What was measured:
Experiment in all cases: PBM binding z-score (relative to random genomic background probes); higher = stronger binding; sequences stand for … in GC…GCGATTGACAGCGTAGAATGAAGG
[1] = test system: RARb homodimer (NR concentration 270 nM)
Outline: (§1)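 Regression normalization was applied to scanned fluorescence from custom Agilent 4×180K protein-binding microarrays. Before scanning, arrays were incubated 1 h with ligand-free nuclear receptor dimers, and binding was detected with antibodies against each partner (one per run). Binding z-scores use the random background probes as reference.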

[2] = test system: RARg:RXRa (NR concentration 270 nM, RXRa partner concentration 90 nM)
Outline: as §1

[3] = test system: RARg homodimer (NR concentration 270 nM)
Outline: as §1

[4] = test system: RXRa DBDmut IVT, anti-RXR (DBD mutation: RXRa K156A/R161A, NR concentration 90 nM)
Outline: as §1

[5] = test system: RXRa homodimer (NR concentration 180 nM)
Outline: as §1

[6] = test system: THRa:RXRa (NR concentration 90 nM, RXRa partner concentration 90 nM)
Outline: as §1

[7] = test system: THRa homodimer (NR concentration 90 nM)
Outline: as §1

[8] = test system: VDR homodimer (NR concentration 270 nM)
Outline: as §1

Sequence	PBM binding z-score [1]	PBM binding z-score [2]	PBM binding z-score [3]	PBM binding z-score [4]	PBM binding z-score [5]	PBM binding z-score [6]	PBM binding z-score [7]	PBM binding z-score [8]
TTACCTAGGTGAAGGTCGTTGATCCCTCTGTAGA	1.21	0.824	0.525	-0.143	1.29	1.9	0.379	0.61
ACTATTAGTTGAGCCGAGGGCAACCGATAGGTTG	1.35	0.604	0.752	0.39	0.52	2.57	0.523	0.692
TCAGACAGGTGAAGCTAACTCAGGTACGCAGTCG	0.0204	0.241	0.351	0.962	0.617	0.525	-0.351	-0.124
CAAACTAGGTCAAGGTCAAAGTGGGTTTGTGCCA	5.23	5.95	6.67	3.05	5.78	4.34	3.93	5.14
ATCTCTAGGTAAAAGTACAGTGAATCCCGAGGAT	-0.337	0.567	0.702	-0.00884	0.199	0.284	0.0784	0.123
TTACCAAGGTGAACGTCGTTGATCCCTCTGTAGA	0.909	0.602	0.629	-0.298	1.19	2.32	0.991	-0.626
CGTCCAAGGTCAAGGTCAGTGATAGAGACTCGAA	5.36	6.7	7.67	3.76	6.55	4.48	3.93	3.53
CCTAGTTGGTCAAGGTCACACGCGCTATAGGTAC	4.39	4.76	4.72	2.18	4.7	4.17	4.19	3.41
ATACCAAAGTGATCGTGAGGTCGTTGATACTAAC	1.13	0.445	0.273	1.02	0.855	2.76	2.01	3.16
CGAACGACGGCATGAGTTGATAGCAAATGCCGAT	-1.1	-0.397	-0.191	-0.218	-0.57	-0.799	-1.12	-0.0876
CAAACTAGGTTACAGAGGTCAAAGTCCGTGCGTA	4.97	6.01	5.51	2.53	7.1	4.14	2.24	5.09
TCTTGTAGATCAAAAGAGGTTAAGAAAGTGCGCT	0.976	0.867	0.449	0.343	1.35	2.6	-0.614	0.274
CGTCAAAGTTCAACTAAGGTAATGTAAAGCACGC	4.29	5.86	6.53	4.51	5.18	5.18	1.31	3.69
CGAACTAGGTCATCCAGGACAGCGAATACATTGA	3	3.97	4.81	2.19	2.73	3.84	2.24	1.93
GGAACGAGAGCAAAGTTGATAGCATCTGTCGACG	-0.806	-0.113	-0.0315	-0.36	0.334	-0.711	-1.35	-0.396
CGTCCAAGGTCCAAGGTCAGTGAAGAGATGACGG	3.34	2.9	3.28	1.38	2.23	2.99	1.89	1.73
GCGACTGGGGCATCTGCAGGTTACCATAACTTAA	1.06	1.21	0.411	-0.0161	0.555	1.14	-0.146	-0.456

Sequence	PBM binding z-score [1]	PBM binding z-score [2]	PBM binding z-score [3]	PBM binding z-score [4]	PBM binding z-score [5]	PBM binding z-score [6]	PBM binding z-score [7]	PBM binding z-score [8]
GGAACGAGGGCAAAGTAGATAGCATCTGTCGACG	0.856	1.46	1.74	2.46	1.05	0.805	-0.36	0.946
ACAGACAGGTGAGTGAACGTAACTCAGCTGGACG	-0.371	-0.0638	0.417	-0.336	0.275	-0.437	-0.967	-0.683
GATACAGGGTCAGCTCGAGGCCAGAGTATGGAAA	3.45	6.05	4.74	1.23	4.4	3.83	0.628	0.917
CCTCGGAGCACAACAGGAGGTCAGAGCTGCCAGA	2.86	1.9	1.65	-0.138	1.74	1.91	0.301	0.485
TAGCCTAGGGCATGCGGGCCAGTATAGTGTCGGC	0.409	0.0659	0.455	-1.55	-0.233	-0.465	-1.1	-0.907
CCTACTGGGCCAAGGTCCTTGATCAGTCAAAGCA	0.00283	-0.396	-0.0984	-1.13	-0.463	-0.0193	-0.503	-0.774
CCGAGTAGGTTATGGGGCATTAAGGCAACGGTGA	1.08	0.561	0.543	-0.314	0.65	0.981	0.598	0.0646
CAAACTAGGTCAAGAGATCAAAGTCCGCTTCCCG	3.07	4.48	4.39	1.59	3.3	2.63	0.798	0.64
TCCTATAGGTAAAGGTGAAAGTCGAACGATATGA	1.42	1.47	1.3	0.809	1.98	1.26	-0.248	0.13
ATCTCTAGGTAAGACTCAGTTCAGTGTAGAACGC	0.758	0.266	0.408	0.967	0.133	0.88	0.909	1.39
ATATGTAGGTTAGCTGGGCTCATTCAGACTAGGC	0.13	0.263	0.55	-0.108	0.38	0.702	-0.522	-0.144
AGAATGAGGTTACCAAAGATCAGGGCAACGCTTG	1.97	2.24	1.97	1.14	2.77	3.16	1.2	0.728
GCGACTGGGACAAAGCAGGTTACCATAAGGTTGG	0.587	0.308	0.367	-0.523	0.419	1.59	0.162	-0.161
CCGACTGGGGCCAAGGTTACCATACTCAGTACGA	1.87	0.875	1.17	0.424	1.12	1.88	1.07	0.551
TAGCCTAGGTCATTCAGGGGCCAGTAGAGAAAGC	3.21	6.31	4.35	1.84	2.97	3.63	0.688	1.53
TCTCGGAGGACACGAAGCTCAGAGCTTTCCAGAG	0.381	0.265	0.869	0.583	-0.175	1.23	0.177	-0.5
CCTACTTGGCCACGAAAGGTCATTGATTCAGTGA	4.61	4.77	4.41	1.36	5.16	3.44	1.3	2.78
